The structures appear in SMILES notation. Out of some 330,000 compounds screened, about 520 (0.16%) were called active.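 Rule for the calls: active = inhibition of at least 50% in every replicate; inconclusive = best replicate reaches 50% inhibition but some replicates fall short; inactive = the rest.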 The sample as a whole holds a higher share of actives than the screen did.

This assay deals with Histone acetyltransferase RTT109 (Candida albicans (strain SC5314 / ATCC MYA-2876)) (UniProt Q5AAJ8). As to the kind of experiment: Rtt109-Vps75 histone acetyltransferase blockade – biochemical, ThioGlo CoA-SH fluorescence, plate reader, primary screen (AID 540336). The conditions noted are these: purified Rtt109/Vps75, ThioGlo CoA-SH fluorescence, 4 h; at 34.9 µM; hits give high values.
Sequence of Histone acetyltransferase RTT109 (Candida albicans (strain SC5314 / ATCC MYA-2876)) (Q5AAJ8 whole entry, looked up): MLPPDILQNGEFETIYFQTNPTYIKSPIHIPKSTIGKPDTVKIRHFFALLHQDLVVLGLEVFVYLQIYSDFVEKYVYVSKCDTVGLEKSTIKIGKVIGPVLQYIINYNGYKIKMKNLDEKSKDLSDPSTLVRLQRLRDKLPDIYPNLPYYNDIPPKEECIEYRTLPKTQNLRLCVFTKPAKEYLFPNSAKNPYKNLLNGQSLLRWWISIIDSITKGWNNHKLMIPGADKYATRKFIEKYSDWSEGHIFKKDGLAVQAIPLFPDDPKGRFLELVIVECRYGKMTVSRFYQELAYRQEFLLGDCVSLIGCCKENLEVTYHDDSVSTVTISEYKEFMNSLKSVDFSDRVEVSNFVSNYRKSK
As to `CC1CN(Cc2ccco2)C(=S)N(c2ccccc2)C1=O` (stereo unspecified), the inhibition is 3.62% (inactive).
`Cc1ccc(C(=O)CSc2ccccc2C(=O)O)cc1`: the inhibition is -2.24% (inactive).
Under `CCC1([N+](=O)[O-])COC(c2ccc(C)cc2)OC1` (stereo unspecified) stands -3.32% (inactive); under `CCCCNC1(C#N)CCN(Cc2ccccc2)CC1`, 0.637% (inactive).
Consider `Cc1cc(C)nc(N2CCC(C(=O)Nc3ccc4c(c3)OCCO4)CC2)n1`, for which the inhibition was 54.4% (active).
As to `O=C(CC(=O)c1cccnc1)c1ccccc1`, the inhibition was 5.8% (inactive).
Consider `O=C(O)C(=Cc1ccccc1[N+](=O)[O-])c1ccccc1`, for which the inhibition is -1.92% (inactive).
Under `O=c1[nH]c2ccccc2n2c(-c3ccccc3)nnc12` stands 127% (active); under `Cc1nn(-c2ncccn2)c2c1C(=O)CC(C)(C)C2Br` (stereo unspecified), 8.81% (inactive).
Under `CC(C(=O)NC1CCS(=O)(=O)C1)N1C(=O)/C(=C/c2ccc(Cl)cc2)SC1=S` (stereo unspecified) stands 180% (active); under `CCSc1nc2sc3c(c2c(=O)n1-c1ccc(C)cc1)CCN(C)C3`, 8.04% (inactive).
Consider `CC(=O)Nc1cccc(-c2csc(Nc3cccc(C)n3)n2)c1`, for which the inhibition is 65% (active).
As to `CNC(=O)NC(=O)C(C)N1CCN(C/C=C/c2ccccc2)CC1` (stereo unspecified), the inhibition was -0.128% (inactive).
Take `FC(F)(F)c1ccc(-c2cccc3c2C2CC3CCN2Cc2ccccc2)cc1` (stereo unspecified): the inhibition was -0.156% (inactive).
In the case of `CCCCN1CC(CO)Oc2cccc(F)c2S1(=O)=O` (stereo unspecified) it was -0.514% (inactive).
Under `Cc1nn(-c2ccc(F)cc2)c(Cl)c1/C=C(/CCC(=O)O)c1nc2ccccc2s1` stands 3.42% (inactive); under `COc1ccc(CN2CC(C(=O)NCCN3CCN(c4ccccc4F)CC3)CC2=O)cc1` (stereo unspecified), -11.1% (inactive).
For the compound `CCN1CCC(O)(/C=C/c2ccc(C)cc2)C(C(=O)/C=C/c2ccc(C)cc2)C1` (stereo unspecified), the inhibition is 3.59% (inactive).
In the case of `CC(C)c1ccc(C=NNc2ccc([N+](=O)[O-])cn2)cc1` it was 4.1% (inactive).
In the case of `COc1cccc2oc(CCc3ccccc3)cc(=O)c12` it was -16.8% (inactive); in that of `CCOc1cc2ccccc2cc1C(=O)Nc1ccccn1`, -0.763% (inactive).
In the case of `CCCCc1nnc(NC(=O)CSc2nc(C)cc(=O)[nH]2)s1` it was -0.892% (inactive); in that of `NC(=O)c1ncn([C@@H]2O[C@H](CNCc3cnc(N4CCOCC4)s3)[C@@H](O)[C@H]2O)n1`, 0.868% (inactive).
For the compound `Cc1cn(C2CC(O)C(CO)O2)c(=O)n(CCCc2ccccc2)c1=O` (stereo unspecified), the inhibition was 5.62% (inactive).
Under `CCOc1ccc(-n2c(SCC(=O)Nc3ccc(OC)cc3)nc3sc4c(c3c2=O)CCN(C)C4)cc1` stands 11.2% (inactive).
Take `CC(C=Cc1ccccc1)=NNS(=O)(=O)c1ccc([N+](=O)[O-])cc1`: the inhibition was -0.601% (inactive).
Turning to `CC(C)(C)S(=O)(=O)N1Cc2cc(CO)cc(CCO)c2[C@H]1CCO`, the inhibition is -3.04% (inactive).
In the case of `Cc1cccc(N2CCN(c3ccc(NC(=O)/C=C\C(=O)O)cc3)CC2)c1` it was 3.01% (inactive); in that of `CC(=O)Nc1c2c(nn1-c1cccc(C)c1)CSC2`, -4.46% (inactive).
In the case of `O=C1CC(C(=O)O)NC(=S)N1` (stereo unspecified), the inhibition was -12.1% (inactive).
For the compound `O=C(OC12CC3CC(CC(C3)C1)C2)c1ccc(NCc2cc(O)ccc2O)cc1`, the inhibition was -1.56% (inactive).
Under `NNc1cccc(C=Cc2ccccc2)cc1=O` stands 9.21% (inactive); under `CCC(=O)N(CCc1ccccc1)Cc1cc2cc(C)ccc2[nH]c1=O`, 54.1% (active); under `CC1(C)CC(CCC(=O)Nc2ccccc2Cl)C(=O)O1` (stereo unspecified), -18.6% (inactive).
As to `CCCCN(C(=O)CSCc1ccc(C)cc1)c1c(N)n(Cc2ccccc2)c(=O)[nH]c1=O`, the inhibition was -4.15% (inactive).
In the case of `COC(=O)c1c(C)oc2ccc(N(C(=O)Oc3ccccc3)S(=O)(=O)c3ccccc3)cc12`, the inhibition is 0.88% (inactive).
On to `O=C1c2ccccc2C(=O)C1C(=O)C1CC1`, for which the inhibition is 0.0105% (inactive).
Under `COc1cc2c(cc1OC)C1C(=O)c3cc(OS(C)(=O)=O)c(OC)cc3C1N(C)C2=O` (stereo unspecified) stands -1.27% (inactive).
Under `C[C@H](O)[C@@H]1C(=O)N2CCc3ccc(N4CCOCC4)cc3[C@@H]2C[C@@H]1N(C)C(=O)C(C)(C)C` stands 0.072% (inactive).
In the case of `Nc1cc2c(cc1Br)-c1ccc(F)cc1C2=O` it was -11.8% (inactive); in that of `CC(C)(C)c1nnc2sc(SCC(O)=C(C#N)c3nc4ccccc4[nH]3)nn2c1=O`, -1.69% (inactive); in that of `CC(C(=O)Nc1ccc(O)c(C(=O)O)c1)N1C(=O)/C(=C/c2cccs2)SC1=S` (stereo unspecified), 81.1% (active).
Turning to `Cc1ccc(S(=O)(=O)c2cc3c(=O)n4cccc(C)c4nc3n(CCc3ccccc3)c2=N)cc1C`, the inhibition is 0.852% (inactive).
In the case of `COc1ccccc1NC(=O)CSc1nc2sc3c(c2c(=O)n1-c1ccccc1)CCN(C)C3` it was 59.4% (active); in that of `COc1ccc(CNC(=O)COC(=O)C2=Cc3ccccc3OC2)cc1`, 7.22% (inactive); in that of `CCCN(C(=O)COC(=O)CNS(=O)(=O)c1ccc(NC(C)=O)cc1)C1CCS(=O)(=O)C1` (stereo unspecified), 2.12% (inactive).
Under `O=C(O)c1ccc(Cn2cnc3c(=S)nc[nH]c32)cc1` stands 0.573% (inactive); under `O=C(OCCOc1ccccc1Cl)c1cc(S(=O)(=O)N2CCCCC2)ccc1N1CCOCC1`, 2.25% (inactive); under `CC(=O)Nc1ccc(NC(=O)COc2ccccc2C(=O)Nc2cccc(Cl)c2Cl)cc1`, -5.99% (inactive).
Take `COc1cc2c(cc1OC)C(Nc1ccc(S(N)(=O)=O)cc1)=NC(C)(C)C2`: the inhibition was -0.292% (inactive).
As to `N#CCSc1nc2c(c(=O)n1Cc1ccccc1)C1(CCCC1)Cc1ccccc1-2`, the inhibition is 8.15% (inactive).
In the case of `CN(C)C(CNC(=O)c1cc2ccccc2o1)c1ccccc1` (stereo unspecified) it was 2.45% (inactive); in that of `Cc1c(CCO)sc[n+]1CC(=O)OC12CC3CC(CC(C3)C1)C2`, 2.54% (inactive).
As to `COc1ccc(CCNC(=O)COC(=O)c2cnc(Cl)c(Cl)c2)cc1`, the inhibition is 9.18% (inactive).
For `COc1cccc(/C=N/Nc2ccc(S(=O)(=O)Nc3ccccc3C(=O)O)cc2[N+](=O)[O-])c1O`, the inhibition was 31.2% (inactive).
Under `Cc1cccc(C=CC(=O)c2ccc(Cl)cc2)c1` stands -3.33% (inactive); under `C=CCCC(=O)N1C[C@H]2CON(C)[C@H]2C[C@H]1c1cccc(Nc2ccccc2)c1`, 7.97% (inactive).
For the compound `Oc1cccc(CCc2ccccn2)c1`, the inhibition was -14.8% (inactive).
Turning to `O=C(c1cccnc1)N(Cc1ccccc1)C(=O)c1cccnc1`, the inhibition is 7.15% (inactive).
For the compound `O=C(Nc1ccc2c(c1)OCCO2)C1CCCC1`, the inhibition was -1.87% (inactive).
Under `CC/C(=C(/c1ccccc1)c1ccc(OCC[N+](C)(C)C)cc1)c1ccccc1` stands -16.1% (inactive).

Usually inhibition stands for the change of the read-out against control, counted positive when it falls.

Values taken from PubChem BioAssay AID540336 (Broad Institute, 2011).
